“And” between values parts separate entries of the source, which are not always exact repeats. Identical values can stand only once. Some structures have more than one record in an assay (separate samples or runs), and their calls can disagree. The source made the active and inactive calls. The calls were made as follows: active = hit-call score of the fitted dose curve at least 0.9, where 1 is the maximum; inactive = score below 0.9.
Read-out: not listed separately
Test: BSK_SAg_PBMCCytotoxicity: PBMC Cytotoxicity Assessment in the BioMAP Diversity Plus: SAg Assay (AID 2283093);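 also: fitted both ways against DMSO so a hit may be loss or gain of signal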;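 as to AC50: PBMC superantigen activated with SEB plus TSST-1 one hour after compound addition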
Conditions: primary human HUVEC with PBMC
Summary of the method: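 PBMC viability by Alamar Blue reduction, fluorescence read at 546/580 nm after 6 h dye exposure. Cells were dosed 1 h before SEB plus TSST-1 activation (20 ng/mL final each), then held 90 h; endothelial/PBMC human co-culture.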

| Compound | AC50 | outcome |
| --- | --- | --- |
| CCOC(=O)C(C#N)=C(c1ccccc1)c1ccccc1 | 1.24 µM (active) | inactive |
| Clc1cc(Cl)c(-c2c(Cl)c(Cl)cc(Cl)c2Cl)cc1Cl | 17.4 µM (active) | – |
| COc1ccc(OC)c(N=Nc2c(O)ccc3ccccc23)c1 | 2.12 µM (active) | – |
| IC(I)I | – | inactive |
| c1ccc(CCc2ccccc2)cc1 | 34.2 µM (active) | – |
| O=C1OC[C@H](Cc2cccc(O)c2)[C@H]1Cc1cccc(O)c1 | – | inactive |
| O=CN1CCOCC1 | – | inactive |
| CC=Cc1ccc(OCC)c(O)c1 | – | inactive |
| C=C(C)[C@H]1CC=C(C)C(=O)C1 | – | inactive |
| CC(=O)c1c(C)c([N+](=O)[O-])c(C(C)(C)C)c([N+](=O)[O-])c1C | – | inactive |
| C=CC(C)(O)CCC=C(C)C (stereo not drawn) | – | inactive |
| CC1(C)C2=CCCC(C)(C)[C@]23CC[C@H]1C3 | 35.6 µM (active) | – |
| C[C@@H]1CCN(C(=O)[C@H](CCCN=C(N)N)NS(=O)(=O)c2cccc3c2NC[C@H](C)C3)[C@@H](C(=O)O)C1 | – | inactive |
| COc1cc(Cl)c(OC)cc1N | – | inactive |
| CCCCCCC(CO)CCCC (stereo not drawn) | – | inactive |
| CC(=O)Nc1ccc(C(=O)CCl)cc1 | 4.16 µM (active) | – |
| CCCCCC(C=O)=Cc1ccccc1 | 31 µM (active) | – |

| Compound | AC50 | outcome |
| --- | --- | --- |
| CS(=O)(=O)c1ccc(C2=C(c3ccccc3)C(=O)OC2)cc1 | – | inactive |
| CN(C)C(=O)Nc1ccc(Oc2ccc(Cl)cc2)cc1 | – | inactive |
| CC(C=O)Cc1ccc(C(C)(C)C)cc1 (stereo not drawn) | 20 µM (active) | – |
| COc1ccc(CCN2CCC(Nc3nc4ccccc4n3Cc3ccc(F)cc3)CC2)cc1 | 6.91 µM (active) | – |
| CC(CN=Cc1ccccc1O)N=Cc1ccccc1O (stereo not drawn) | – | inactive |
| CN(C)C(=S)SC(=S)N(C)C | 1.25 µM (active) | – |
| CC1(C)CCC[C@]2(C)[C@H]3CCO[C@]3(C)CC[C@@H]12 | 31.8 µM (active) and 33.4 µM (active) | – |
| O=C(Nc1ccc2c(O)c(N=Nc3ccc(N=Nc4ccc(S(=O)(=O)O)cc4)cc3)c(S(=O)(=O)O)cc2c1)c1ccccc1 | – | inactive |
| O=C1OC2(c3ccccc31)c1ccc(O)c(Br)c1Oc1c2ccc(O)c1Br | – | inactive |
| CN(c1nccc(=O)[nH]1)C1CCN(c2nc3ccccc3n2Cc2ccc(F)cc2)CC1 | – | inactive |
| CCC(C)c1cc([N+](=O)[O-])cc([N+](=O)[O-])c1OC(=O)OC(C)C (stereo not drawn) | 28.3 µM (active) | – |
| C1=CC2C3C=CC(C3)C2C1 (stereo not drawn) | – | inactive |
| CC(=O)C1(C)CC2=C(CCCC2(C)C)CC1C (stereo not drawn) | 12 µM (active) | – |
| CCCCN(CCCC)C(=O)N(CCCC)CCCC | 11 µM (active) | – |
| CS(=O)(=O)OCCCCOS(C)(=O)=O | – | inactive |
| C=C(C)C(=O)OCCOCCOCCOC(=O)C(=C)C | – | inactive |

Read-out: Interleukin-8 (IL8), CXCL8 (gene 3576)
Test: BSK_SAg_IL8: BioMAP Diversity Plus: SAg Assay for Interleukin-8 (IL8) Biomarker Activity (AID 2283094)
Conditions: primary human HUVEC with PBMC; actives raise or lower the signal
Summary of the method: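 Primary human endothelial cells with PBMC, exposed 24 h; IL-8 determined by ELISA, analysed bidirectionally relative to DMSO.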

| Compound | AC50 | outcome |
| --- | --- | --- |
| CCOC(=O)C(C#N)=C(c1ccccc1)c1ccccc1 | 20 µM (active) | inactive |
| Clc1cc(Cl)c(-c2c(Cl)c(Cl)cc(Cl)c2Cl)cc1Cl | 10 µM (active) | – |
| COc1ccc(OC)c(N=Nc2c(O)ccc3ccccc23)c1 | – | inactive |
| IC(I)I | – | inactive |
| c1ccc(CCc2ccccc2)cc1 | 31.6 µM (active) | – |
| O=C1OC[C@H](Cc2cccc(O)c2)[C@H]1Cc1cccc(O)c1 | – | inactive |
| O=CN1CCOCC1 | – | inactive |
| CC=Cc1ccc(OCC)c(O)c1 | – | inactive |
| C=C(C)[C@H]1CC=C(C)C(=O)C1 | – | inactive |
| CC(=O)c1c(C)c([N+](=O)[O-])c(C(C)(C)C)c([N+](=O)[O-])c1C | – | inactive |
| C=CC(C)(O)CCC=C(C)C (stereo not drawn) | – | inactive |
| CC1(C)C2=CCCC(C)(C)[C@]23CC[C@H]1C3 | – | inactive |
| C[C@@H]1CCN(C(=O)[C@H](CCCN=C(N)N)NS(=O)(=O)c2cccc3c2NC[C@H](C)C3)[C@@H](C(=O)O)C1 | – | inactive |
| COc1cc(Cl)c(OC)cc1N | – | inactive |
| CCCCCCC(CO)CCCC (stereo not drawn) | – | inactive |
| CC(=O)Nc1ccc(C(=O)CCl)cc1 | 4.9 µM (active) | – |
| CCCCCC(C=O)=Cc1ccccc1 | – | inactive |

| Compound | AC50 | outcome |
| --- | --- | --- |
| CS(=O)(=O)c1ccc(C2=C(c3ccccc3)C(=O)OC2)cc1 | – | inactive |
| CN(C)C(=O)Nc1ccc(Oc2ccc(Cl)cc2)cc1 | – | inactive |
| CC(C=O)Cc1ccc(C(C)(C)C)cc1 (stereo not drawn) | – | inactive |
| COc1ccc(CCN2CCC(Nc3nc4ccccc4n3Cc3ccc(F)cc3)CC2)cc1 | 2.39 µM (active) | – |
| CC(CN=Cc1ccccc1O)N=Cc1ccccc1O (stereo not drawn) | – | inactive |
| CN(C)C(=S)SC(=S)N(C)C | – | inactive |
| CC1(C)CCC[C@]2(C)[C@H]3CCO[C@]3(C)CC[C@@H]12 | – | inactive |
| O=C(Nc1ccc2c(O)c(N=Nc3ccc(N=Nc4ccc(S(=O)(=O)O)cc4)cc3)c(S(=O)(=O)O)cc2c1)c1ccccc1 | – | inactive |
| O=C1OC2(c3ccccc31)c1ccc(O)c(Br)c1Oc1c2ccc(O)c1Br | – | inactive |
| CN(c1nccc(=O)[nH]1)C1CCN(c2nc3ccccc3n2Cc2ccc(F)cc2)CC1 | – | inactive |
| CCC(C)c1cc([N+](=O)[O-])cc([N+](=O)[O-])c1OC(=O)OC(C)C (stereo not drawn) | – | inactive |
| C1=CC2C3C=CC(C3)C2C1 (stereo not drawn) | – | inactive |
| CC(=O)C1(C)CC2=C(CCCC2(C)C)CC1C (stereo not drawn) | 34.4 µM (active) | – |
| CCCCN(CCCC)C(=O)N(CCCC)CCCC | 15.6 µM (active) | – |
| CS(=O)(=O)OCCCCOS(C)(=O)=O | – | inactive |
| C=C(C)C(=O)OCCOCCOCCOC(=O)C(=C)C | – | inactive |
